# Shown are actives, neighbours in structure and some others; about 6.7% of the full set was active somewhere.
# KB-3-1 cytotox: kills parental KB-3-1 adenocarcinoma cells; KB-3-1 viability, CellTiter-Glo ATP luminescence, 72 h; AID 1347075; actives 1.4% (n = 400,000); Potency, µM (doses to about 46.1 µM), most hits filed as cytotoxic; also: % is scaled to controls: 0 for no effect and ±100 for the full control effect; nearly all actives have a fitted effect of over 60% in size
#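 Multi-concentration cytotoxicity screen in KB-3-1 cells grown in DMEM lacking phenol red with 10% FBS. After 72 h at 37 °C with compound, ATP-dependent luminescence was recorded.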
# KB-V1 cytotox: KB-V1 MDR subline cytotoxicity | KB-V1 MDR cells viability, CellTiter-Glo, 72 h | Potency, µM (series often up to 46.1 µM), usual class: cytotoxic | actives 3.4% (n = 400,000) | AID 1347076; also: % is scaled to controls: 0 for no effect and ±100 for the full control effect; nearly all actives have a fitted effect of over 60% in size
#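 KB-V1 MDR subline cells in DMEM (phenol-red free, 10% FBS) exposed to compounds in qHTS concentration series for 72 h at 37 degrees C. Viability read by CellTiter-Glo luminescence; concentration-effect curves fitted after normalization and correction.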
# PINK1 expr mod: modulators of PINK1 expression. Potency, µM (series often up to 76.6 µM), inactives show at the highest dose activation (PINK1 increase), most hits filed as activators. AID 624263. actives 0.2% (n = 410,000). PINK1 immunofluorescence, high-content cytometry, 24 h; active = well fitted activation curve with a large enough effect; inconclusive = small, poorly fitted or top-dose-only effect; cell line not stated here; also: % of control where 0% means no effect; nearly all actives have a fitted effect of over 65% in size
#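 Cells are seeded, rested 12 hours, then given compound at five concentrations or DMSO for 24 hours. After fixation, blocking and antibody staining, PINK1 amount and mitochondrial localization are scored; CCCP serves as control.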
# MCF10A rereplic: inducers of DNA re-replication in MCF 10A breast cells. Potency, µM (top dose mostly 46.1 µM), for the others: at the top dose activity, positive = re-replication, usual class: activators. MCF 10A DNA re-replication, Hoechst nuclear intensity, 48 h. AID 624296. actives 2.9% (n = 350,000); also: % of control where 0% means no effect; nearly all actives have a fitted effect of over 50% in size
# SW480 rerep: induces DNA re-replication in SW480 colon adenocarcinoma cells; SW480 DNA re-replication, Hoechst DNA content imaging, 48 h; Potency, µM (highest dose often 46.1 µM), inactives show top-dose re-replication activation, actives largely listed as activators; actives 1.8% (n = 340,000); also: % of control where 0% means no effect; nearly all actives have a fitted effect of over 55% in size
#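 Treated cells incubate 48 hr (37 C, 5% CO2), are stained 40 min with Hoechst, and nuclear fluorescence is enumerated; a rise in nuclei with high DNA signal marks re-replication.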
# Active calls of the source: *; i = inactive; ? = inconclusive; . = no result given; ! = repeats disagree; [ ] = another dose, or the depositor's remark. Unless noted, calls follow the shape of the dose curve; as a rule, active = well fitted curve in the direction sought with a large enough effect; inconclusive = small, poorly fitted or top-dose-only effect, or another doubt; inactive = no such curve, though single readings can be large; an effect the other way counts as inactive or inconclusive. Potency is read from the fitted curve at half-maximal effect.
SMILES,KB-3-1 cytotox,KB-V1 cytotox,PINK1 expr mod,MCF10A rereplic,SW480 rerep
CCn1cc2nc(SCc3cccc(OC)c3)n(Cc3ccc(Cl)cc3)c(=O)c2n1,i,i,2%,.,.
O=C(Nc1cccc(S(=O)(=O)N2CCCCC2)c1)c1ccc2c(=O)n3c(nc2c1)CCCCC3,12µM*,5.8µM*,5%,24%,-8%
COc1ccccc1-c1cc2nc(C)c(CCC(=O)NCCc3cccc(C)c3)c(C)n2n1,i,i,2%,.,.
CCOC(=O)Cc1csc(NC(=O)c2ccc(Cl)s2)n1,?,i,4%,3%,-41%
CNC(=O)CC1C(=O)N(Cc2ccccc2)C(=S)N1NC(=O)c1cccc(F)c1 (configuration not stated),i,21µM*,4%,-7%,-9%
CN(C)S(=O)(=O)c1ccc(C(=O)Nc2nc(-c3cc4ccccc4o3)cs2)cc1,i,i,0%,4.6µM*,7%
NC(=S)NNc1c(F)c(F)c(F)c(F)c1F,?,i,2%,15µM*,14%
CC(C)CNC(=O)CN(C1CCCCC1)S(C)(=O)=O,i,i,-1%[38.3 µM],?,6.5µM*
Cc1cccc(/C=C2/S/C(=N/N=C3\CC4CCC3(C)C4(C)C)NC2=O)c1 (configuration not stated),?,21µM*,-4%,?,13%
O=C(c1ccccc1)c1ccccc1,i,i,1%,-2%,0%
O=C(COc1ccc2c(-c3ccccc3)cc(=O)oc2c1)NCc1ccccn1,i,i,0%,3%,-13%
COc1ccc(C=NNc2ccc([N+](=O)[O-])cc2S(=O)(=O)Nc2ccccc2C(=O)O)cc1OC,i,i,-1%,18µM*,-3%
O=C(NCc1ccco1)c1ccc2c(c1)N(Cc1ccc(Cl)cc1)C(=O)c1ccccc1S2(=O)=O,i,i,4%,.,.
Cc1nc(SCC(=O)NCc2ccco2)c2c3c(sc2n1)CCCC3,?,?,-1%,?,1%
Cc1ccc(NC(=Nc2ccc(Br)cc2)N2CCOCC2)cc1C,i,i,0%,8%,25%
COc1ccc(NC(=O)Cc2ccsc2)cc1S(=O)(=O)N1CCCCC1,i,21µM*,6%,-3%,0%
Cc1cccc(N2CCN(C(=O)c3ccncc3)CC2C)c1 (configuration not stated),?,i,5%,19%,?
CCN1CCN(c2oc(/C=C/c3ccccc3)nc2C#N)CC1,i,i,0%,23µM*,?
O=[N+]([O-])c1ccc(COc2ccc(-c3[nH]ncc3-c3ccc(Cl)cc3)c(O)c2)cc1,i,i,-3%,23µM*,?
Nc1nc(NCc2ccco2)nc(Nc2ccccc2)c1[N+](=O)[O-],i,?,-2%,-1%,-9%
CCCc1ccc(C(=O)O)cc1,.,.,.,8%,0%
CC(C)C(C(=O)NCC1CCCO1)N(Cc1ccccc1)C(=O)CNS(=O)(=O)c1ccccc1 (configuration not stated),i,i,0%,?,0%
N#CC1(NC(=O)Cn2ncc(Cl)c(Cl)c2=O)CCCCC1,?,i,0%,4.5µM*,-53%
COc1ccc(NC(=O)CN2c3cccc4cccc(c34)S2(=O)=O)c(OC)c1,i,i,-2%[38.3 µM],-11%,12%
CS(=O)(=O)N(Cc1ccc(Cl)cc1)c1ccc(C(=O)N2CCN(c3ccccc3)CC2)cc1,?,?,-1%,16%,0%
SMILES,KB-3-1 cytotox,KB-V1 cytotox,PINK1 expr mod,MCF10A rereplic,SW480 rerep
Cc1cc(C#Cc2c(-c3ccccc3)n(C)c3ccccc23)ccc1F,i,i,2%,8.2µM*,-11%
Cc1nn(CCCC(=O)Nc2cc(Oc3ccccc3)cc([N+](=O)[O-])c2)c(C)c1[N+](=O)[O-],?,8.2µM*,6%,?,3%
Fc1cccc(Cc2c(C3CCCCC3)nc3ccc(Br)cn23)c1,i,i,23%,.,.
S=c1[nH]nc(-c2ccc(Cl)cc2)n1/N=C/c1cccs1,i,i,1%,-15%,9.2µM*
CN(C)C(=O)c1ccc(NC(=O)COc2cccc3c2OC(C)(C)C3)cc1,i,?,-1%,5%,-19%
O=C(CSc1ccc2c(c1)OCCO2)NCCc1ccc(Cl)cc1Cl,i,18µM*,4%,17%,-45%
COc1cc(C2C3CN(C)CC=C3C(C#N)=C(N)C2(C#N)C#N)ccc1OC(C)C (configuration not stated),i,i,40µM*,1%,-6%
O=C1OC(Nc2nc(-c3ccc(F)cc3)cs2)c2ccccc21 (configuration not stated),i,?,-2%,21µM*,26µM*
CCOC(=O)N1CCN(c2nc(CN3CCCCC3CCO)nc3c(C)cccc23)CC1 (configuration not stated),.,.,2%,.,.
Cc1cc(C)cc(-n2c3ccc(NC(=S)NC4CCCCC4)cc3c(=O)n2C)c1,?,i,0%,.,.
Cc1ccc(C(=O)N2C(=O)c3cccc(N)c3C2=O)o1,i,i,-1%,-8%,1%
COCCCN=C1NN=C(c2cc(C)n(Cc3ccccc3Cl)c2C)CS1,1.3µM*,1.5µM*,?,?,0.65µM*
COc1ccc(S[C@@H](CCN2CC[C@H](C)CCC2=O)c2ccccc2)cc1,i,?,13%,18µM*,-2%
COc1cc2cc(c1Cl)N(C)C(=O)CC(OC(=O)C(C)N(C)C(C)=O)C1(C)OC1C(C)C1CC(O)(NC(=O)O1)C(OC)C=CC=C(C)C2 (configuration not stated),?,0.46µM*,17%,?,?
COCCCN(C(=O)c1ccco1)c1nc(-c2cc(OC)ccc2OC)cs1,i,1.8µM*,11%[38.3 µM],24%,-2%
CCN(CC)C(=O)C1=C(C)N(Cc2ccc(OC)cc2)C(=O)C(CC(=O)NCc2cccs2)C1 (configuration not stated),i,i,1%,.,.
Cc1c(C(=O)Nc2ccc3oc(-c4cccnc4)nc3c2)oc2ccccc12,i,?,6%,?,21µM*
COc1ccc(NC(=O)N2c3ccccc3C(C)=CC2(C)C)cc1,i,i,3%,9%,-1%
N#Cc1cccc(C(=O)C(=O)N2CCCN(Cc3ccc(F)cc3)CC2)c1,i,?,.,.,.
C=C1C(=O)OC2C1C(OC(=O)C(C)=CC)CC(=C)C1C(O)C3OC3(C)C21O (configuration not stated),i,i,6%,13µM*,21µM*
CCNC(=S)N1CCN(C(=O)C(Cc2ccccc2)NC(C)=O)CC1 (configuration not stated),i,i,2%,0.65µM*,5%

# Bioassay records as filed in PubChem.
